# The campaign covered roughly 1,900 compounds. About 550 (29%) were called active. These entries were drawn from the full list. Values without a mark were called inactive. Cut-off read from the data, not from the text of the source: active = inhibition above about 40%; inactive = the rest.
# Biological target: 26S proteasome non-ATPase regulatory subunit 14 (Homo sapiens) (UniProt O00487)
# Test: inhibition of 26S proteasome subunit Rpn11 – biochemical, fluorescence polarization, single concentration, confirmation (AID 602318)
# Settings: purified human 26S proteasome, Ub4-pepOG fluorescence polarization; at 20 µM; stronger effect = higher value; proteasome pretreated with epoxomicin
# 26S proteasome non-ATPase regulatory subunit 14 (Homo sapiens), sequence (O00487 whole entry, looked up): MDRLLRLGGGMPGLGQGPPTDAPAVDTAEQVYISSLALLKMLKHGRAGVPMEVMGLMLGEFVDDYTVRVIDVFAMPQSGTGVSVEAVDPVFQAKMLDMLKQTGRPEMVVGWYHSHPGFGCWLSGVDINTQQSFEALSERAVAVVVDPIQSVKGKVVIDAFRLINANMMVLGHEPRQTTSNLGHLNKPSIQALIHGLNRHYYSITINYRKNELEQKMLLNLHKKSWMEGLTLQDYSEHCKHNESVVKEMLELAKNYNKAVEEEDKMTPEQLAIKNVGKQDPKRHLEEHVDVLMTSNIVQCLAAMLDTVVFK
row,SMILES,inhibition
1,Cc1cc(/C=C2/SC(=O)N(CC(=O)N3CCCC3)C2=O)ccc1N1CCOCC1,33.9%
2,CSC1=N/C(=C\C=C\c2cccs2)C(=O)S1,29.7%
3,Cc1nc2ccccc2nc(=O)c1NNc1ccc([N+](=O)[O-])cc1,24%
4,Nc1nonc1-n1nnc(C(=O)N/N=C/c2cc(Br)ccc2O)c1CSC1=NCCS1,24.8%
5,Cc1cc(OCC(=O)Nc2nccs2)c2c(C)c(C)c(=O)oc2c1,38.8%
6,Cc1cccc(OCc2nnc(SCc3nc4cc(C(F)(F)F)ccc4c(=O)[nH]3)o2)c1,57.8% (active)
7,Oc1ccc(/C=N/Nc2nc(-c3ccccc3F)nc3ccccc23)c(O)c1,18.3%
8,CC(C)Oc1ccc(/C=C(\NC(=O)/C=C/c2ccco2)C(=O)NCCc2nc3ccccc3[nH]2)cc1,44.1% (active)
9,CCOc1ccc(NC(=O)c2ccc(NC(=O)COC(=O)c3ccc(NC(=O)CC#N)cc3)cc2)cc1,103% (active)
10,CS(=O)(=O)c1ccc2c(c1)SC1=NC(=O)/C(=C/c3ccco3)C(=N)N12,46.2% (active)
11,C=CC1=C(C(=O)O)N2C(=O)[C@@H](NC(=O)/C(=N/OCC(=O)O)c3csc(N)n3)[C@H]2SC1,66.5% (active)
12,Cc1oc2c(C)c3oc(=O)c(CC(=O)N[C@@H](CC(C)C)C(=O)N[C@@H](Cc4ccccc4)C(=O)O)c(C)c3cc2c1C,26.8%
13,CCN(CC)C(=O)CSc1nc2ccccc2n1CC(=O)N1CCN(c2ccccc2OC)CC1,-7.43%
14,Cc1nc2ccccc2n1C(=O)N1CCOCC1,-9.96%
15,CN(C)c1ccc(-n2cccc2/C=C2/SC(=Nc3ccc(F)cc3)NC2=O)cc1,-10.9%
16,O=C(CSc1nc2ccccc2c(=O)[nH]1)Nc1nc(-c2ccc(Br)cc2)cs1,129% (active)
17,CCN1CCN(c2cc3nc(C)n(Cc4ccccc4)c(=O)c3cc2NC(=O)c2ccccc2F)CC1,17.4%
18,Cc1ccc(Nc2nc(Cl)c(C=O)s2)cc1,55% (active)
19,CCOc1ccc(-n2c(O)c(/C=N/Nc3nnc(C)c(=O)[nH]3)c3ccccc3c2=O)cc1,38.6%
20,CC(C)CC1C(=O)N(Cc2cn(Cc3ccco3)nn2)CCS(=O)(=O)N1Cc1ccc(-c2ccc(Cl)c(Cl)c2)cc1 (stereo not given),17.1%
21,CCCS(=O)(=O)N1CCCC(C(=O)NCc2ccco2)C1 (stereo not given),-10.1%
22,Cc1c(NC(=O)CSc2cccc3cccnc23)c(=O)n(-c2ccccc2)n1C,21.1%
23,CCCOc1ccc(Cn2c(O)cc(=O)[nH]c2=O)cc1,20.3%
24,COc1ccc(NC(=O)Cn2c(-c3ccc(OC)cc3)cn(-c3ccc(C)cc3)c2=O)cc1,42.8% (active)
25,Cc1ccc2cc(C#N)c(NCCNC(=S)NCCCN3CCOCC3)nc2c1,1.22%
26,CCOc1cc(/C=C2\SC(N3CCCCC3)=NC2=O)ccc1O,18.3%
27,COc1cc(/C=C2/SC(=S)N(Cc3ccccc3)C2=O)cc(OC)c1O,49.8% (active)

row,SMILES,inhibition
1,CC(C)Cn1c(CCC(=O)O)ccc1-c1cccs1,-26.6%
2,Cc1ccc(Nc2ccccc2N)cc1,32.8%
3,CN(C)CCOC1c2ccccc2-c2ccccc21,-6.33%
4,C=CCn1c(SCC(=O)NCc2ccccc2)nnc1-c1cc(Br)ccc1O,-6.6%
5,Oc1c(CN2CCCC2)cc(COCc2ccccc2)c2cccnc12,14.7%
6,COc1cccc(-c2nn(-c3ccccc3)cc2/C=C(\C#N)C(=O)NCCCn2ccnc2)c1,53.8% (active)
7,CC1CCN(c2ccc3c(c2)S(=O)(=O)c2cc(C(=O)O)ccc2C3=O)CC1,30.4%
8,COc1ccc(CC(=O)Nc2ccc(-c3nnc(-c4ccc(C)cc4)o3)cc2)cc1,-7.43%
9,COc1cccc(/C=C(/CC(=O)Nc2ccc(N3CCOCC3)cc2)c2nc3ccccc3s2)c1,57.2% (active)
10,CC(=O)c1sc(N/N=C/c2ccc(C(C)C)cc2)nc1C,-9.02%
11,Cc1ccc(-c2nnc(-c3ccc(NC(=O)c4cccs4)cc3)o2)cc1,-12.4%
12,O=C1NC(=O)C2C1C(c1ccc([N+](=O)[O-])cc1)=NN2Cc1ccccc1 (stereo not given),29.9%
13,COC1=C/C(=C/c2c(N)n3nc(CC(=O)N4CCOCC4)sc3nc2=O)C=CC1=O,31.8%
14,CCNCc1cc2cc(C)ccc2[nH]c1=O,18.7%
15,O=C(O)c1ccc(NN=CC2=C(N3CCOCC3)/C(=C/c3ccccc3)CC2)cc1,48.1% (active)
16,NC(N)=N/N=C/c1ccc(OCc2ccc(Cl)cc2Cl)cc1,37%
17,COc1ccc(CNC(=O)c2nnn(CC(=O)Nc3cc(C)cc(C)c3)c2N)cc1,52.8% (active)
18,Cc1nc2ccc(C(=O)N3CCSCC3)cc2s1,-7.54%
19,CCC(C)Cn1c(O)cc2nn(-c3nc4ccccc4s3)c(=O)c-2c1C (stereo not given),15.4%
20,Cc1ccc(N=Cc2c(O)cc(C)oc2=O)c(C)c1,22.8%
21,COc1cccc(NC(=O)C(C)Oc2ccccc2)c1 (stereo not given),-12.2%
22,COC(=O)c1ccc(OCC(=O)NC(C)(C)C)cc1,-8.84%
23,C=CC[n+]1c(-c2ccc(C)cc2)csc1NNC(=O)Nc1ccccc1,9.49%
24,O=C(CSc1cccc2cccnc12)N/N=C/c1cccnc1,32.7%
25,COc1ccc2[nH]c(=O)c(-c3noc(-c4ccc(F)cc4)n3)cc2c1,3.41%
26,Cc1sc2nc(COC(=O)C(NC(=O)c3ccc(Cl)cc3Cl)C(C)C)[nH]c(=O)c2c1C (stereo not given),34.7%
27,N#Cc1c(-c2cccs2)nc(SCC(=O)c2ccc(Br)cc2)[nH]c1=O,46% (active)

row,SMILES,inhibition
1,CCC/C=C(\CCC)C(NC(=O)Cc1ccccc1)c1ccc(C(=O)OC)cc1 (stereo not given),-5.68%
2,Cc1ccc(NC(=O)c2c(NC(=O)CCC(=O)O)sc3c2CCCCC3)cc1,-3.94%
3,CCOC(=O)N1CCC(NC(=O)C(NS(=O)(=O)c2ccc3c(c2)CCN3C(=O)CC)C(C)C)CC1 (stereo not given),4.92%
4,C=CCn1c(=S)[nH]c2scc(-c3ccco3)c2c1=O,0.26%
5,COc1ccc(-n2c(SCC(=O)Nc3sc4c(c3C#N)CCCC4)nnc2-c2ccc(O)cc2)cc1,13.9%
6,CN=c1scc(-c2cc(OC)ccc2OC)n1/N=C/c1c(C)[nH]c2ccccc12,44.5% (active)
7,Cc1c(N=Nc2ccc(N(C)C)cc2)c(=O)n(-c2ccccc2)n1C,47.2% (active)
8,O=C(OCc1cc2ccccc2[nH]c1=O)c1cccnc1,-8.83%
9,CCCCCCSc1ccc([C@@H]2[C@H]3C(=O)N(CC)C(=O)[C@H]3[C@]3(C(=O)OC)CCCCN23)cc1,33.6%
10,O=C(COc1cccc(F)c1)Oc1ccc(C(=O)c2ccccc2)cc1,-1.38%
11,CC(=O)/C(=N\Nc1ccc(Cl)cc1Cl)Sc1cccc2cccnc12,62.9% (active)
12,O=C(Nc1ccc(-c2nnc(-c3ccccc3)o2)cc1)c1ccc(Br)o1,11.5%
13,O=C(CCS(=O)(=O)c1cccc2nonc12)NCCc1ccccc1Cl,-2.85%
14,CC(C)(C)NC(=O)CSC(=Nc1ccccc1F)NC#N,16.3%
15,CC(=O)Nc1ccccc1Sc1ccc2c3c(cccc13)C(=O)N(c1ccc(C)cc1)C2=O,1.98%
16,Cc1ccc(NC(=O)CN2CCc3ccccc3C2)cc1,-8.38%
17,CCc1ccc(NC(=O)CS(=O)CC(=O)NCCCc2ccccc2)cc1 (stereo not given),20.8%
18,Cc1cc(/C=N/Nc2ccc([N+](=O)[O-])cn2)c(C)n1-c1cccc(C(=O)O)c1,19.1%
19,CCOc1cc(/C=C2\SC(N3CCCC(C)C3)=NC2=O)ccc1O (stereo not given),11.7%
20,CCN1CCCC1CNC(=O)c1cc2c(=O)n(C)c3ccccc3c2n1C (stereo not given),2.2%
21,COc1ccc(Cl)cc1NC(=O)CCS(=O)(=O)c1ccc(Br)cc1,124% (active)
22,CCOc1ccc(-n2c(O)c(/C=N/c3ccnn3Cc3ccncc3)c3ccccc3c2=O)cc1,98.3% (active)
23,C/C(=N/Nc1nc(-c2ccccc2)c(CC(=O)O)s1)c1ccccc1,34%
24,CCCCCCCCCCOC(=O)Cn1c(COc2cccc(OC)c2)[n+](C)c2ccccc21,7.65%
25,N#Cc1ccc(C(=O)Nc2cccc3cccnc23)c(F)c1,-21.1%
26,CCc1ccc(-c2cc(C(=O)NCc3ccco3)c3ccccc3n2)s1,40.9% (active)

# — PubChem BioAssay AID602318 (Sanford-Burnham Center for Chemical Genomics, 2012)
